This note sets out measurements from PMC7862700, “An all-to-all approach to the identification of sequence-specific readers for epigenetic DNA modifications on cytosine”.

Common to all, as to experiment: DAPPL (digital affinity profiling via proximity ligation, sequencing); 10 mM Tris-HCl pH 7.5, 50 mM NaCl, 1 mM DTT, 4% glycerol, room temperature, 30 min; GST-TFs on glutathione beads, 16-mer random dsDNA library, 0.1% formaldehyde crosslink after washing; high values mean tight binding
What all share (conditions): protein: recombinant; tags: N-terminal GST; dsDNA, one strand shown

Assay [1] addresses T1, FLI1 (Homo sapiens, UniProt Q01543 1-452).
T1 sequence: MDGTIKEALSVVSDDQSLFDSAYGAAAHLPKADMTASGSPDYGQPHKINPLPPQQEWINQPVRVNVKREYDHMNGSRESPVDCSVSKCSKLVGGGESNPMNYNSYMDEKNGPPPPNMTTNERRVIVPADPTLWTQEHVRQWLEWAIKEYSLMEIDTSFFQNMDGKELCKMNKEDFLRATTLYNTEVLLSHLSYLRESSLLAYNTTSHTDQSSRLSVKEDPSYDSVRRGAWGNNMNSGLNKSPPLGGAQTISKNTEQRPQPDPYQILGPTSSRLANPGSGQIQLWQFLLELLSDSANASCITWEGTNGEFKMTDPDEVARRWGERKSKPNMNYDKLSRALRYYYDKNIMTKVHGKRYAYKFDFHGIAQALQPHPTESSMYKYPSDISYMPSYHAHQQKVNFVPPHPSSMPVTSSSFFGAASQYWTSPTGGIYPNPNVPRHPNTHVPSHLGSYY
In short, it runs like this:
(§1)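 Beads coated with glutathione captured GST-fused human transcription factors that had been expressed in yeast, and the factors were then given DNA barcodes and pooled with a tag-only sample. The pools were incubated with 200 nmole of a random double-stranded 16-mer DNA library in Tris/NaCl/DTT/glycerol buffer for 30 min at room temperature, washed, crosslinked with 0.1% formaldehyde and proximity-ligated with BsaI/T4 ligase at 37 °C for 1 h. PCR amplification and Illumina NextSeq500 sequencing came last. Binding signal is each hexamer's read frequency for a factor divided by its frequency for the tag-only sample.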

In assay [2] the target is T2, ELK1 (Homo sapiens, UniProt P19419 1-428).
T2 sequence: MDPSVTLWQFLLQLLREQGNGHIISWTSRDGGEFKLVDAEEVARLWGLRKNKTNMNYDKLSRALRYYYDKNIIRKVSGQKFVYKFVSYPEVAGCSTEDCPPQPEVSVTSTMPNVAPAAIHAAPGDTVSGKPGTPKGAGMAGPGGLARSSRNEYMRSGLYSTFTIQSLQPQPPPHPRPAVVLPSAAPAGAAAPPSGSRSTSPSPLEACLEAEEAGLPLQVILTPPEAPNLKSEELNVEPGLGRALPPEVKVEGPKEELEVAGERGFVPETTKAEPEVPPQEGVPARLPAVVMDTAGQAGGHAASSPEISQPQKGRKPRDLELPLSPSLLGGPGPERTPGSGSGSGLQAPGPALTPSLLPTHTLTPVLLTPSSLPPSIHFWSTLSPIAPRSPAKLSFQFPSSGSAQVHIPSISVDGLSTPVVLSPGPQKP
In short, it runs like this: as §1

Assay [3] concerns the target T3, GABPA (Homo sapiens, UniProt Q06546 1-454).
T3 sequence: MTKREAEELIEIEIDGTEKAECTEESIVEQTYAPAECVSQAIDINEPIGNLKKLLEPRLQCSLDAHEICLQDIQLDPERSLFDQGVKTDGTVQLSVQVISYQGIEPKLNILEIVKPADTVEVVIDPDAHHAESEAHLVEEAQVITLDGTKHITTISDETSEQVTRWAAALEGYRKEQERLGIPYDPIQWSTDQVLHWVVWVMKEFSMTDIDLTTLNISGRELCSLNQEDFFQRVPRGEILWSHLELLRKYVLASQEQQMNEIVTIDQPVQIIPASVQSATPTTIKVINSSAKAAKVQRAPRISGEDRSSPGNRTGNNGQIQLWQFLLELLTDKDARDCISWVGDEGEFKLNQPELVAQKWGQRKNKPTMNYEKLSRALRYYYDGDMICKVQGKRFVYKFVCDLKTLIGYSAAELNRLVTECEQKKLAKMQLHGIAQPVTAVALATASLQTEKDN
The procedure, abridged: as §1

In assay [4] the target is T4, ERG (Homo sapiens, UniProt P11308 1-479).
T4 sequence: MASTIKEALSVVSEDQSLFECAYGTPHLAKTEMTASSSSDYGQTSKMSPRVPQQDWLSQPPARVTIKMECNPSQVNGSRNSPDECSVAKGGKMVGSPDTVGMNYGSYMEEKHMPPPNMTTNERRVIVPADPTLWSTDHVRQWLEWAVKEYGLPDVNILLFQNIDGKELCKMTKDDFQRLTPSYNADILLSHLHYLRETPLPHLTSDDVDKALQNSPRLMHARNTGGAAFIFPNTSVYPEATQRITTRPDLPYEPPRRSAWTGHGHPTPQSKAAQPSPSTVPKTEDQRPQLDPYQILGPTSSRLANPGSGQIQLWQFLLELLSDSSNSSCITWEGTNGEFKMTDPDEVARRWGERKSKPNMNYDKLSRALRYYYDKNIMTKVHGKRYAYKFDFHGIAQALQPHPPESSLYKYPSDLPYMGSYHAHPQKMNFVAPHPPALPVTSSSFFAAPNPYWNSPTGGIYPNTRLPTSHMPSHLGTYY
The procedure, abridged:
as §1

Assay [5] concerns the target ELF1 (Homo sapiens, UniProt P32519 1-619). In short, it runs like this:
as §1

The target of assay [6] is T5, EHF (Homo sapiens, UniProt Q9NZC4 1-300).
T5 sequence: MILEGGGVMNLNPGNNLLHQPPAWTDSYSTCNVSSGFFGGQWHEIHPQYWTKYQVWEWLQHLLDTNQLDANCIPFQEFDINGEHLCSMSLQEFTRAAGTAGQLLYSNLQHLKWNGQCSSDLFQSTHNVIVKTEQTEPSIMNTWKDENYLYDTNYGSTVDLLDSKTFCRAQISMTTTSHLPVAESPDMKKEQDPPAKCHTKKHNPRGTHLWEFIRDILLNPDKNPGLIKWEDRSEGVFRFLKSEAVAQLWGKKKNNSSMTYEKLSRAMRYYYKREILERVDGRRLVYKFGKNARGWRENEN
The procedure, abridged:
as §1

For assay [7], the target named is SPI1 (Homo sapiens, UniProt P17947 1-270). In short, it runs like this:
as §1

For assay [8], the target named is SPIB (Homo sapiens, UniProt Q01892 1-262). In short, it runs like this:
as §1

Assay [9] has as its target T6, ELK3 (Homo sapiens, UniProt P41970 1-407).
T6 sequence: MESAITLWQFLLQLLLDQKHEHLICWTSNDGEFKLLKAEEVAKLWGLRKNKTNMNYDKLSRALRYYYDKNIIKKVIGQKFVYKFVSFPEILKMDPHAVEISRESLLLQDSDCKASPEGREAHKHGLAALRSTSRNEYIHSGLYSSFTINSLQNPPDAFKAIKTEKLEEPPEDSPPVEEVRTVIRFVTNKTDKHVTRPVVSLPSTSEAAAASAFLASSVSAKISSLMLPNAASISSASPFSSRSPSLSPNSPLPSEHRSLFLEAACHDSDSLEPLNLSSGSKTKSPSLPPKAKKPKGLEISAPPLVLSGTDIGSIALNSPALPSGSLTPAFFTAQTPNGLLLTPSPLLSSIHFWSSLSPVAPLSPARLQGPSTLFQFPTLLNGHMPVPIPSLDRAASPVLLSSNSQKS
In short, it runs like this: as §1

Sequence of ELF1 (P32519 whole entry): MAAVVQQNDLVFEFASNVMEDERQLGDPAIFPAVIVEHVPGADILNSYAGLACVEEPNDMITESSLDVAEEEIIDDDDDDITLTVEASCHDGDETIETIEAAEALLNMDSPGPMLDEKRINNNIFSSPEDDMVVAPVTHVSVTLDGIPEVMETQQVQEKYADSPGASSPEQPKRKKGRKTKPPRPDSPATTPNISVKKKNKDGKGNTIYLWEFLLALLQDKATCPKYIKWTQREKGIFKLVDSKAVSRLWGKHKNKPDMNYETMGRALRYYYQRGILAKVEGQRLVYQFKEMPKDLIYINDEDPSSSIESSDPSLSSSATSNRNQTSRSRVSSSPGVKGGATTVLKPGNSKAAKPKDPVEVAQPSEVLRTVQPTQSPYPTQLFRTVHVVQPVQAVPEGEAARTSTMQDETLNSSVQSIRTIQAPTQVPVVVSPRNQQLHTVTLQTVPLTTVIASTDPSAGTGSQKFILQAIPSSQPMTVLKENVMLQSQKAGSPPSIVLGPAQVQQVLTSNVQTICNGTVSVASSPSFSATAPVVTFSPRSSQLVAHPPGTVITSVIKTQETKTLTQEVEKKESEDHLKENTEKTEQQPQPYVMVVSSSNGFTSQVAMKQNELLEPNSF
Sequence of SPIB (Q01892 whole entry): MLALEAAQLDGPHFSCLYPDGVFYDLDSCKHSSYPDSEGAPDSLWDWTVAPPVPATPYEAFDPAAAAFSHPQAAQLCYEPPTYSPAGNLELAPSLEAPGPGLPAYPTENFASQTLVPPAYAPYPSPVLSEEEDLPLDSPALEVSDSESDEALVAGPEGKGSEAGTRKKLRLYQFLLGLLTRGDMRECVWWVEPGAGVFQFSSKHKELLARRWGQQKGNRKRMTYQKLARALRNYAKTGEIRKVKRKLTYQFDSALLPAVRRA

Take ATATCC: the binding signal is 2.59 fold enrichment (6-mer frequency, TF over GST control) in [1]; 2.88 fold enrichment (6-mer frequency, TF over GST control) in assay [2]; 2.45 fold enrichment (6-mer frequency, TF over GST control) in [3]; 3.33 fold enrichment (6-mer frequency, TF over GST control) in assay [4]; 2.56 fold enrichment (6-mer frequency, TF over GST control) in assay [5]; 2.58 fold enrichment (6-mer frequency, TF over GST control) in assay [6]. Further, the binding signal is 2.43 fold enrichment (6-mer frequency, TF over GST control) in [7]; 2.82 fold enrichment (6-mer frequency, TF over GST control) in assay [8]; 2.72 fold enrichment (6-mer frequency, TF over GST control) in assay [9].
In the case of TCGCTC, the binding signal in assay [1] is 1.25 fold enrichment (6-mer frequency, TF over GST control); in [2], 1.27 fold enrichment (6-mer frequency, TF over GST control); in assay [3], 1.35 fold enrichment (6-mer frequency, TF over GST control); in assay [4], 1.26 fold enrichment (6-mer frequency, TF over GST control); in assay [5], 1.29 fold enrichment (6-mer frequency, TF over GST control); in assay [6], 1.19 fold enrichment (6-mer frequency, TF over GST control). The binding signal in assay [7] is 1.29 fold enrichment (6-mer frequency, TF over GST control); in assay [8] it was 1.27 fold enrichment (6-mer frequency, TF over GST control); in assay [9], 1.37 fold enrichment (6-mer frequency, TF over GST control).
Consider CCAATT, for which the binding signal in assay [1] is 1.2 fold enrichment (6-mer frequency, TF over GST control); in [2], 1.24 fold enrichment (6-mer frequency, TF over GST control); in [3] it was 1.25 fold enrichment (6-mer frequency, TF over GST control); in assay [4], 1.24 fold enrichment (6-mer frequency, TF over GST control); in assay [5] it was 1.16 fold enrichment (6-mer frequency, TF over GST control); in assay [6] it was 1.25 fold enrichment (6-mer frequency, TF over GST control). The binding signal was 1.23 fold enrichment (6-mer frequency, TF over GST control) in assay [7]; 1.28 fold enrichment (6-mer frequency, TF over GST control) in [8]; 1.18 fold enrichment (6-mer frequency, TF over GST control) in assay [9].
As to ACGTAT, the binding signal in assay [1] was 1.24 fold enrichment (6-mer frequency, TF over GST control); in [2], 1.29 fold enrichment (6-mer frequency, TF over GST control); in [3] it was 1.21 fold enrichment (6-mer frequency, TF over GST control); in assay [4], 1.17 fold enrichment (6-mer frequency, TF over GST control); in assay [5] it was 1.17 fold enrichment (6-mer frequency, TF over GST control); in assay [6], 1.29 fold enrichment (6-mer frequency, TF over GST control). The binding signal in assay [7] was 1.14 fold enrichment (6-mer frequency, TF over GST control); in assay [8] it was 1.19 fold enrichment (6-mer frequency, TF over GST control); in assay [9] it was 1.42 fold enrichment (6-mer frequency, TF over GST control).
For CTGCAT, the binding signal is 1.42 fold enrichment (6-mer frequency, TF over GST control) in [1]; 1.51 fold enrichment (6-mer frequency, TF over GST control) in [2]; 1.41 fold enrichment (6-mer frequency, TF over GST control) in [3]; 1.41 fold enrichment (6-mer frequency, TF over GST control) in [4]; 1.47 fold enrichment (6-mer frequency, TF over GST control) in assay [5]; 1.47 fold enrichment (6-mer frequency, TF over GST control) in assay [6]. Also, the binding signal in [7] is 1.42 fold enrichment (6-mer frequency, TF over GST control); in assay [8], 1.65 fold enrichment (6-mer frequency, TF over GST control); in [9] it was 1.39 fold enrichment (6-mer frequency, TF over GST control).
For the sequence CTAATT, the binding signal in assay [1] is 1.35 fold enrichment (6-mer frequency, TF over GST control); in assay [2] it was 1.2 fold enrichment (6-mer frequency, TF over GST control); in assay [3], 1.33 fold enrichment (6-mer frequency, TF over GST control); in assay [4] it was 1.36 fold enrichment (6-mer frequency, TF over GST control); in assay [5] it was 1.43 fold enrichment (6-mer frequency, TF over GST control); in [6] it was 1.33 fold enrichment (6-mer frequency, TF over GST control). Also, the binding signal in assay [7] was 1.3 fold enrichment (6-mer frequency, TF over GST control); in assay [8], 1.37 fold enrichment (6-mer frequency, TF over GST control); in assay [9], 1.4 fold enrichment (6-mer frequency, TF over GST control).
Take TTCTAC: the binding signal in assay [1] is 1.39 fold enrichment (6-mer frequency, TF over GST control); in assay [2], 1.43 fold enrichment (6-mer frequency, TF over GST control); in assay [3] it was 1.59 fold enrichment (6-mer frequency, TF over GST control); in [4] it was 1.53 fold enrichment (6-mer frequency, TF over GST control); in assay [5] it was 1.55 fold enrichment (6-mer frequency, TF over GST control); in [6], 1.49 fold enrichment (6-mer frequency, TF over GST control). The binding signal in [7] is 1.46 fold enrichment (6-mer frequency, TF over GST control); in assay [8], 1.6 fold enrichment (6-mer frequency, TF over GST control); in [9], 1.44 fold enrichment (6-mer frequency, TF over GST control).
With TCTCTT, the binding signal in assay [1] is 1.52 fold enrichment (6-mer frequency, TF over GST control); in assay [2] it was 1.34 fold enrichment (6-mer frequency, TF over GST control); in assay [3], 1.45 fold enrichment (6-mer frequency, TF over GST control); in [4], 1.27 fold enrichment (6-mer frequency, TF over GST control); in assay [5] it was 1.47 fold enrichment (6-mer frequency, TF over GST control); in assay [6], 1.41 fold enrichment (6-mer frequency, TF over GST control). Besides, the binding signal in assay [7] was 1.32 fold enrichment (6-mer frequency, TF over GST control); in assay [8], 1.38 fold enrichment (6-mer frequency, TF over GST control); in [9], 1.31 fold enrichment (6-mer frequency, TF over GST control).
